An excerpt weighted towards active compounds, which were near 3.2% of everything screened.
mTORC1 inh: Acumen qHTS Assay for Inhibitors of the mTORC1 Signaling Pathway in MEF (Tsc2-/-, p53-/-) Cells: Sytravon | 44,000 tested, 0.78% active | Potency, µM (doses to about 38.3 µM), without a hit: top-dose activity change, negative = inhibition, usual class: inhibitors | Tsc2-/- p53-/- MEF, phospho-rpS6 immunofluorescence/PI, 24 h | AID 493208, 2011;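 note: potency is the fitted concentration of half-maximal effect; plate controls were DMSO for no effect and rapamycin for full effect; nearly all actives have a fitted effect of over 50% in size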
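Read-out: phospho-S6 Alexa-488 intensity over PI intensity per well, scored as % active cells using thresholds from rapamycin (7.5 nM) and DMSO controls. Tsc2-/-, p53-/- MEFs exposed to compound for 24 h; PI cell count recorded as viability.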
p53null 39C tox: qHTS Screen for Compounds that Selectively Target Cancer Cells with p53 Mutations: Cytotoxicity of p53 Null Cells at the Nonpermissive Temperature; H1299 p53-null (neo) cells, 39C, ATPlite viability, 24 h; Potency, µM (top dose mostly 46.1 µM), for the others: at the top dose activity, negative = cell killing, usual class: cytotoxic; 55,000 tested, 0.97% active; AID 904, 2007;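 note: potency is the fitted concentration of half-maximal effect; 0% = DMSO only and -100% = full killing by 100 µM tamoxifen; nearly all actives have a fitted effect of over 50% in size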
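Luminescent ATP signal reported cell survival after H1299 lines (neo, p53 null; or p53 A138V) received up to 46 uM compound and 24 hr incubation at 39C.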
p53null 32C tox: qHTS Screen for Compounds that Selectively Target Cancer Cells with p53 Mutations: Cytotoxicity of p53 Null Cells at the Permissive Temperature; AID 903, 2007; Potency, µM (doses to about 46.1 µM), without a hit: at the highest dose activity change, negative = cytotoxicity, actives largely listed as cytotoxic; 55,000 tested, 0.62% active; H1299-neo p53 null cells, ATP luminescence, 24 h, 32C;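 note: potency is the fitted concentration of half-maximal effect; 0% = DMSO only and -100% = full killing by 100 µM tamoxifen; nearly all actives have a fitted effect of over 55% in size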
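Cells lacking p53 (H1299-neo) are plated at 600 per well and allowed to settle overnight at 37C. Test compounds (up to 46 uM) are added and held 24 hours at 32C, then ATP is quantified by luminescence.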
S16 viability: Cell viability qHTS assay in S16 Pmp22-F2sN cells | S16 Pmp22-F2sN Schwann cells viability, CellTiter-Glo, 24 h | Potency, µM (highest dose often 57.5 µM), for inactives: top-dose activity change, negative = cytotoxicity, hits mostly cytotoxic | 43,000 tested, 0.48% active; note: potency is the fitted concentration of half-maximal effect; % is set by controls: 0 for no effect and ±100 for the full control effect; nearly all actives have a fitted effect of over 65% in size
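S16 Pmp22-F2sN Schwann cells (500-1,000/well) in phenol-red-free DMEM with 10% FBS received 23 nL compound by pin tool for 24 h at 37 °C. Viability was then read as CellTiter-Glo luminescence after 15 min at room temperature.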
PMP22 txn prim: Cell-based coincidence reporter assay to measure PMP22 gene transcription in S16 Pmp22-F2sN cells - Primary screen | S16 Pmp22-F2sN Schwann cells (luciferase reporters placed in the Pmp22 gene), FLuc/NLuc coincidence luminescence, 24 h | Potency, µM (highest dose often 57.5 µM), without a hit: at the top dose activity change, negative = inhibition, actives largely listed as inhibitors | 43,000 tested, 2% active | AID 1508649, 2021; active = clear falling dose curves in both reporters; inconclusive = both reporters move, but less clearly or upward; inactive = either reporter flat; the % is the NLuc reporter signal; note: potency is the fitted concentration of half-maximal effect; % is set by controls: 0 for no effect and ±100 for the full control effect
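S16 Schwann cells carrying FLuc/NLuc coincidence reporter in the Pmp22 3' UTR treated with compound 24 h at 37C; FLuc then NLuc luminescence read sequentially by dual-luciferase reagents.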
NLuc saturating: Biochemical NLuc saturation counterscreen for small molecule modulators of PMP22 gene expression - Nano-Glo assay; shares compounds with PMP22 txn prim; Potency, µM (top dose mostly 57.5 µM), for inactives: at the highest dose activity change, negative = inhibition, most hits filed as inhibitors; Secreted NLuc enzyme (filtered S16 cell medium), Nano-Glo luminescence; 690 tested, 4% active; AID 1508638, 2021; note: potency is the fitted concentration of half-maximal effect; % is set by controls: 0 for no effect and ±100 for the full control effect
NLuc Km ctr: Biochemical coelenterazine-based NLuc counterscreen for small molecule modulators of PMP22 gene expression - Km assay | secreted NLuc enzyme, coelenterazine luminescence, Km conditions | shares compounds with PMP22 txn prim | Potency, µM (titrated, usually from 57.5 µM), for inactives: at the top dose activity change, negative = inhibition, actives largely listed as inhibitors | 690 tested, 5% active; note: potency is the fitted concentration of half-maximal effect; % is set by controls: 0 for no effect and ±100 for the full control effect
FLuc ctr PMP22: Biochemical FLuc counterscreen for small molecule modulators of PMP22 gene expression; Potency, µM (doses to about 57.5 µM), without a hit: at the highest dose activity, negative = inhibition, hits mostly inhibitors; purified P. pyralis FLuc, luminescence, 10 min; 690 tested, under 10 active; shares compounds with PMP22 txn prim; AID 1508640, 2021; note: % of control where 0% means no effect
Target sequence (P08659 whole entry, looked up): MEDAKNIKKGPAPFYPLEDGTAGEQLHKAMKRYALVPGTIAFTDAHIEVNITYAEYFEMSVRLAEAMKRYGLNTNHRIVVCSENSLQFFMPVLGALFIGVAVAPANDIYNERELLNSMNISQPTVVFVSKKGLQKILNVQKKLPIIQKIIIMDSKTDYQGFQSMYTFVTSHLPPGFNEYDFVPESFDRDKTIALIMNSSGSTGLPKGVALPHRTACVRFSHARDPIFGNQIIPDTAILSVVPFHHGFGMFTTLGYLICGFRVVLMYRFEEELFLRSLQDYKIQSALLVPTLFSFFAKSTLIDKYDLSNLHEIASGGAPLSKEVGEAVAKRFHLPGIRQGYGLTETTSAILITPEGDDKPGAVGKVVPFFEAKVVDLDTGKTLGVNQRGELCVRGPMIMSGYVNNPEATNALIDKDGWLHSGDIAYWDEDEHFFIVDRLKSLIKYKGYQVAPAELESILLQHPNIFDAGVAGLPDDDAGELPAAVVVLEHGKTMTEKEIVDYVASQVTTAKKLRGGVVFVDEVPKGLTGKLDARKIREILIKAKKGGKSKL
S16 F2sN tox cnf: Cell viability qHTS assay in S16 Pmp22-F2sN cells - Confirmatory screen. 690 tested, 7% active. Potency, µM (doses to about 57.5 µM), without a hit: at the top dose activity change, negative = viability loss, hits mostly cytotoxic. AID 1508641, 2021. S16 Schwann cells viability, CellTiter-Glo ATP luminescence, 24 h. shares compounds with PMP22 txn prim; note: potency is the fitted concentration of half-maximal effect; % is set by controls: 0 for no effect and ±100 for the full control effect
PMP22 txn conf: Cell-based coincidence reporter assay to measure PMP22 gene transcription in S16 Pmp22-F2sN cells - Confirmatory screen. shares compounds with PMP22 txn prim. S16 Schwann cells Pmp22-F2sN, dual luciferase, 24 h. Potency, µM (series often up to 57.5 µM), inactives show at the highest dose activity change, negative = inhibition, most hits filed as inhibitors. 690 tested, 22% active. AID 1508646, 2021; active = clear falling dose curves in both reporters; inconclusive = both reporters move, but less clearly or upward; inactive = either reporter flat; the % is the FLuc reporter signal; note: potency is the fitted concentration of half-maximal effect
PMP22 HiBiT cnf: Cell-based HiBiT reporter assay to measure PMP22 protein expression in S16 Pmp22-HiBiT cells - Confirmatory screen. shares compounds with PMP22 txn prim. S16 Schwann cells Pmp22-HiBiT, luminescence, 48 h. Potency, µM (series often up to 27.9 µM), for the others: top-dose activity change, negative = inhibition, most hits filed as inhibitors. 95 tested, under 10 active
Target sequence (P25094 whole entry, looked up): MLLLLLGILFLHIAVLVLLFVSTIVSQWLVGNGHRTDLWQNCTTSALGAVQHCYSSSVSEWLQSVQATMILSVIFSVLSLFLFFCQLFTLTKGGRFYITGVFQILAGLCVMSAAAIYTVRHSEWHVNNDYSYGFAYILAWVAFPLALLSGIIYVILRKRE
Active calls of the source: *. Unless noted, calls come from the whole dose curve; as a rule, active = well fitted curve in the direction sought with a large enough effect; inconclusive = small, poorly fitted or top-dose-only effect, or another doubt; inactive = no such curve, though single readings can be large; an effect the other way counts as inactive or inconclusive.

Screening CCc1nnc(SCC(=O)N(C)c2ccccc2)c2cc3sccc3n12 returned mTORC1 inh 0.6%, p53null 39C tox -10.8%, p53null 32C tox -1.1%, S16 viability inconclusive, PMP22 txn prim 12.9µM*, NLuc saturating inconclusive, NLuc Km ctr inconclusive, FLuc ctr PMP22 -11.6%, S16 F2sN tox cnf -13.4% and PMP22 txn conf inconclusive.
Screening Cc1c(Cl)cccc1Nc1nn2c(=O)c3ccc(C(=O)NCCc4ccccc4)cc3nc2s1 returned mTORC1 inh -3.0%, p53null 39C tox inconclusive, p53null 32C tox inconclusive, S16 viability inconclusive, PMP22 txn prim 10µM*, NLuc saturating -15.2%, NLuc Km ctr inconclusive, FLuc ctr PMP22 0.9%, S16 F2sN tox cnf 27.3µM* and PMP22 txn conf 14.5µM*.
Screening CCc1ccc(NC(=O)Cn2c(=O)n(-c3ccc(OC)cc3)c(=O)c3ccc(C(=O)NCc4ccc(C)cc4)cc32)cc1 returned mTORC1 inh inconclusive, p53null 39C tox inconclusive, p53null 32C tox inconclusive, S16 viability -7.8%, PMP22 txn prim 12.7µM*, NLuc saturating -2.0%, NLuc Km ctr 5.8%, FLuc ctr PMP22 -0.8%, S16 F2sN tox cnf inconclusive, PMP22 txn conf 12.2µM* and PMP22 HiBiT cnf inconclusive.
Screening COc1ccc(NC(=O)c2oc3ccccc3c2NC(=O)c2cccc(F)c2)c(OC)c1 returned mTORC1 inh 5.6%, p53null 39C tox 3.2%, p53null 32C tox -7.1%, S16 viability 19.1% and PMP22 txn prim inconclusive.
Screening CCCCNC(=O)c1ccc(-c2nc(CS(=O)(=O)c3ccc(C)cc3)c(C)o2)cc1 returned mTORC1 inh -6.4%, p53null 39C tox -16.3%, p53null 32C tox 11.5%, S16 viability -3.5% and PMP22 txn prim inconclusive.
For CC1=Nc2cc(C(=O)NCCc3ccc(Cl)cc3)ccc2Sc2c(C)ccc(C)c21 the results were mTORC1 inh -11.2%, p53null 39C tox inconclusive, p53null 32C tox 34.8%, S16 viability -7.4%, PMP22 txn prim 7.81µM*, NLuc saturating -4.8%, NLuc Km ctr 3.6%, FLuc ctr PMP22 2.2%, S16 F2sN tox cnf inconclusive and PMP22 txn conf inconclusive.
CCCNC(=O)c1ccc2c(c1)N=C(C)c1c(C)ccc(C)c1S2 was read as mTORC1 inh inconclusive, p53null 39C tox inconclusive, p53null 32C tox 2.7%, S16 viability 3.3%, PMP22 txn prim 0.392µM*, NLuc saturating -5.9%, NLuc Km ctr inconclusive, FLuc ctr PMP22 0.0%, S16 F2sN tox cnf 16.2% and PMP22 txn conf inconclusive.
COCCCNC(=O)c1ccc(CSc2nc3cccnc3n2Cc2ccc(OC)cc2)cc1 was read as mTORC1 inh inconclusive, p53null 39C tox -25.3%, p53null 32C tox 3.8%, S16 viability -4.0% and PMP22 txn prim inconclusive.
COc1ccc(CNC(=O)c2ccc3c(c2)N(Cc2ccccc2)CCS3)cc1 was read as mTORC1 inh -11.1%, p53null 39C tox -3.3%, p53null 32C tox 8.4%, S16 viability 5.8% and PMP22 txn prim -13.8%.
Screening O=C(CCN1C(=O)c2ccccc2C1=O)Nc1cccnc1 returned p53null 39C tox -12.7% and p53null 32C tox -2.6%.
CCCCCOc1ccccc1CN1C(=O)C(=O)c2cc(C)ccc21 was read as mTORC1 inh inconclusive, p53null 39C tox inconclusive, p53null 32C tox 1.9%, S16 viability 0.0%, PMP22 txn prim 13.5µM*, NLuc saturating inconclusive, NLuc Km ctr inconclusive, FLuc ctr PMP22 -0.6%, S16 F2sN tox cnf -5.7% and PMP22 txn conf inconclusive.
Cc1ccc(CNC(=O)c2ccc(-c3nc(CS(=O)(=O)c4ccc(C)cc4)c(C)o3)cc2)cc1 was read as mTORC1 inh 1.6%, p53null 39C tox 11.3%, p53null 32C tox 1.1%, S16 viability inconclusive, PMP22 txn prim 13.4µM*, NLuc saturating -3.8%, NLuc Km ctr 1.2%, FLuc ctr PMP22 -3.2%, S16 F2sN tox cnf 2.3% and PMP22 txn conf -31.7%.

Screening results (PubChem)
